Several values for one entry are separate records, joined by “and”; a condition that tells them apart may be missing. Equal values may be shown once. Compounds without any hit were thinned out: in the full panel of roughly 83,000, 20% have a hit.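 In brief: 96-well plates, 48 h treatment, single concentration, percent growth endpoint.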 Activity calls are given as the source filed them. The calls were made as follows: active = growth percent below 10; inactive = the rest.
How the values were obtained:
Assay in all cases: NCI-60 one-dose screen, 48 h (100 = growth as untreated, 0 = no growth, -100 = all killed)
[1] = tested on: HCT-15 colon
[2] = tested on: HT29 colon
[3] = tested on: SNB-75 CNS
[4] = tested on: SNB-19 CNS
[5] = tested on: U251 CNS
[6] = tested on: PC-3 prostate
[7] = tested on: SK-MEL-5 melanoma
[8] = tested on: UACC-62 melanoma
[9] = tested on: LOX IMVI melanoma
[10] = tested on: SK-MEL-28 melanoma
[11] = tested on: SK-MEL-2 melanoma
[12] = tested on: EKVX NSCLC
[13] = tested on: SN12C renal
[14] = tested on: UO-31 renal
[15] = tested on: TK-10 renal
[16] = tested on: ACHN renal
[17] = tested on: CAKI-1 renal
[18] = tested on: A498 renal
[19] = tested on: CCRF-CEM leukemia
[20] = tested on: MOLT-4 leukemia; conditions: 10 µM unless noted

Measured: growth

Oc1cncc(-c2ccc3ncnc(N4CCc5cc(F)c(Cl)cc54)c3c2)c1
active: [18]; 10 µM unless noted -1.41%
inactive: [1]; 10 µM unless noted 66.3% | [2]; 10 µM unless noted 57.8% | [3]; 10 µM unless noted 25.6% | [4]; 10 µM unless noted 38.6% | [5]; 10 µM unless noted 39.1% | [6]; 10 µM unless noted 57.4% | [7]; 10 µM unless noted 78.5% | [8]; 10 µM unless noted 71.8% | [9]; 10 µM unless noted 38.8% | [10]; 10 µM unless noted 77.6% | [11]; 10 µM unless noted 66.4% | [12]; 10 µM unless noted 59.2% | [13]; 10 µM unless noted 44.2% | [14]; 10 µM unless noted 35.7% | [15]; 10 µM unless noted 78.8% | [16]; 10 µM unless noted 46% | [17]; 10 µM unless noted 41.5% | [19]; 10 µM unless noted 76.2% | [20] 57.6%

Cc1ccccc1NC(=O)c1cccc(NC(=O)CCl)c1
inactive: [1]; 10 µM unless noted 43.5% | [2]; 10 µM unless noted 35.6% | [3]; 10 µM unless noted 53.9% | [4]; 10 µM unless noted 72.7% | [6]; 10 µM unless noted 55.8% | [7]; 10 µM unless noted 44.2% | [8]; 10 µM unless noted 24.4% | [10]; 10 µM unless noted 71.1% | [11]; 10 µM unless noted 92.9% | [12]; 10 µM unless noted 97% | [13]; 10 µM unless noted 15.4% | [14]; 10 µM unless noted 71.3% | [15]; 10 µM unless noted 88.2% | [16]; 10 µM unless noted 22.8% | [17]; 10 µM unless noted 74.5% | [18]; 10 µM unless noted 105%
active: [5]; 10 µM unless noted -53.1% | [9]; 10 µM unless noted -47.5% | [19]; 10 µM unless noted 8.03%

CC/C(=C(\c1ccc(O)cc1)c1ccc(OCCNC)cc1)c1ccccc1
inactive: [1]; 1 µM 107% | [1]; 10 µM 69.8% | [3]; 1 µM 110% | [3]; 10 µM 62.7% | [4]; 1 µM 94.6% | [4]; 10 µM 98.6% | [5]; 1 µM 98.6% | [5]; 10 µM 57.4% | [6]; 1 µM 101% | [6]; 10 µM 83% | [7]; 1 µM 97.1% | [7]; 10 µM 89.2% | [8]; 1 µM 91.6% | [8]; 10 µM 101% | [9]; 1 µM 86.9% | [9]; 10 µM 83.1% | [11]; 1 µM 95.1% | [11]; 10 µM 98.7% | [12]; 1 µM 98.9% | [12]; 10 µM 96.4% | [13]; 1 µM 101% | [13]; 10 µM 73.8% | [14]; 1 µM 90.2% | [14]; 10 µM 62.7% | [15]; 1 µM 91.2% | [15]; 10 µM 94.5% | [16]; 1 µM 98.4% | [16]; 10 µM 90.4% | [17]; 1 µM 98.9% | [17]; 10 µM 85.3% | [18]; 1 µM 104% | [18]; 10 µM 91.2% | [19]; 1 µM 89.9% | [19]; 10 µM 92.6%

CN(CCSSCCN1CCOCC1)C(=O)Oc1cc2c(c3ccccc13)[C@H](CCl)CN2C(=O)c1cc2cc(OCCCN3CCC3)ccc2[nH]1
active: [1]; 10 µM unless noted -49.3% | [2]; 10 µM unless noted -40.5% | [3]; 10 µM unless noted -46% | [4]; 10 µM unless noted -100% | [5]; 10 µM unless noted -60.3% | [6]; 10 µM unless noted -21.9% | [7]; 10 µM unless noted -89.6% | [8]; 10 µM unless noted -72.7% | [9]; 10 µM unless noted -73% | [10]; 10 µM unless noted -58% | [11]; 10 µM unless noted -84.3% | [12]; 10 µM unless noted -61.3% | [13]; 10 µM unless noted -9.12% | [14]; 10 µM unless noted -16.7% | [15]; 10 µM unless noted -10.3% | [16]; 10 µM unless noted -66.8% | [17]; 10 µM unless noted -48.1% | [18]; 10 µM unless noted -14.5% | [19]; 10 µM unless noted -41.3%

Cc1nc(N)ncc1-c1ccc2ncnc(N3CCc4cc(F)c(Cl)cc43)c2c1
active: [15]; 10 µM unless noted 5.99%
inactive: [1]; 10 µM unless noted 55.5% | [2]; 10 µM unless noted 67.2% | [3]; 10 µM unless noted 15.7% | [4]; 10 µM unless noted 68.3% | [5]; 10 µM unless noted 67% | [6]; 10 µM unless noted 54.4% | [7]; 10 µM unless noted 77.1% | [8]; 10 µM unless noted 71.8% | [9]; 10 µM unless noted 60.9% | [10]; 10 µM unless noted 107% | [11]; 10 µM unless noted 100% | [12]; 10 µM unless noted 20.3% | [13]; 10 µM unless noted 54.9% | [14]; 10 µM unless noted 27.6% | [16]; 10 µM unless noted 27.2% | [17]; 10 µM unless noted 14.1% | [18]; 10 µM unless noted 25.3% | [19]; 10 µM unless noted 77.8%

O=c1[nH]c2ccccc2cc1CSc1ccccc1Nc1nccc(-c2ccc3c(c2)OCO3)n1
inactive: [1]; 10 µM unless noted 95.1% | [2]; 10 µM unless noted 94.4% | [4]; 10 µM unless noted 63.1% | [5]; 10 µM unless noted 51.3% | [6]; 10 µM unless noted 79.2% | [7]; 10 µM unless noted 87.2% | [8]; 10 µM unless noted 68.5% | [9]; 10 µM unless noted 76.5% | [10]; 10 µM unless noted 83% | [11]; 10 µM unless noted 96.7% | [12]; 10 µM unless noted 86.6% | [13]; 10 µM unless noted 57% | [14]; 10 µM unless noted 77.6% | [15]; 10 µM unless noted 107% | [16]; 10 µM unless noted 51.6% | [17]; 10 µM unless noted 16% | [18]; 10 µM unless noted 126% | [19]; 10 µM unless noted 101% | [20] 93.6%
active: [3]; 10 µM unless noted 9.83%

Cc1ccc(S(=O)(=O)N(CCn2ccnc2[N+](=O)[O-])CCn2ccnc2[N+](=O)[O-])cc1
inactive: [1]; 10 µM unless noted 103% | [2]; 10 µM unless noted 112% | [3]; 10 µM unless noted 96% | [4]; 10 µM unless noted 101% | [5]; 10 µM unless noted 102% | [6]; 10 µM unless noted 94.9% | [7]; 10 µM unless noted 99.3% | [8]; 10 µM unless noted 94% | [9]; 10 µM unless noted 102% | [10]; 10 µM unless noted 106% | [11]; 10 µM unless noted 105% | [12]; 10 µM unless noted 95.5% | [13]; 10 µM unless noted 105% | [14]; 10 µM unless noted 76.4% | [15]; 10 µM unless noted 98.4% | [16]; 10 µM unless noted 101% | [17]; 10 µM unless noted 89.2% | [18]; 10 µM unless noted 112% | [19]; 10 µM unless noted 100% | [20] 99.8%

CS(=O)(=O)Nc1cccc(-n2c(COc3ccc(OC(F)(F)F)cc3)nc3ccccc32)c1
inactive: [1]; 10 µM unless noted 94.6% and 105% | [2]; 10 µM unless noted 103% and 114% | [3]; 10 µM unless noted 55.4% and 95.4% | [4]; 10 µM unless noted 93.8% and 101% | [5]; 10 µM unless noted 85% and 101% | [6]; 10 µM unless noted 70.7% and 103% | [7]; 10 µM unless noted 78.8% and 106% | [8]; 10 µM unless noted 72.3% and 107% | [9]; 10 µM unless noted 83.7% and 110% | [10]; 10 µM unless noted 118% and 133% | [11]; 10 µM unless noted 86% and 110% | [12]; 10 µM unless noted 86.4% and 98% | [13]; 10 µM unless noted 113% and 115% | [14]; 10 µM unless noted 51.1% and 87.7% | [15]; 10 µM unless noted 105% and 111% | [16]; 10 µM unless noted 81% and 109% | [17]; 10 µM unless noted 61.4% and 99.4% | [18]; 10 µM unless noted 98.2% and 127% | [19]; 10 µM unless noted 93.3% and 99.8%

CC/C(=C(/c1ccc(O)cc1)c1ccc(OCCN(C)C(=O)COCCOCCNC(=O)Cc2ccc3c(c2)CN([C@@H]2CCC(=O)NC2=O)C3=O)cc1)c1ccccc1
inactive: [1]; 1 µM 107% | [1]; 10 µM 105% | [2]; 1 µM 102% | [2]; 10 µM 83% | [3]; 1 µM 59.6% | [3]; 10 µM 22.7% | [4]; 1 µM 79.5% | [4]; 10 µM 47.5% | [5]; 1 µM 91.9% | [5]; 10 µM 88.7% | [6]; 1 µM 52.8% | [6]; 10 µM 24.4% | [7]; 1 µM 96.3% | [7]; 10 µM 65.8% | [8]; 1 µM 95.6% | [8]; 10 µM 88.2% | [9]; 1 µM 95.1% | [9]; 10 µM 92.1% | [10]; 1 µM 98.3% | [10]; 10 µM 74.3% | [11]; 1 µM 95.4% | [11]; 10 µM 64.1% | [12]; 1 µM 99.4% | [12]; 10 µM 105% | [13]; 1 µM 88.7% | [13]; 10 µM 53.5% | [14]; 1 µM 91.6% | [14]; 10 µM 89.4% | [15]; 1 µM 101% | [15]; 10 µM 89.2% | [16]; 1 µM 102% | [16]; 10 µM 106% | [17]; 1 µM 99.8% | [17]; 10 µM 101% | [18]; 1 µM 119% | [18]; 10 µM 115% | [19]; 10 µM 16.7%
active: [19]; 1 µM -11%

COc1ccc(Nc2nnc(-c3c[nH]c4ccccc34)o2)cc1
inactive: [1]; 10 µM unless noted 69% | [2]; 10 µM unless noted 106% | [3]; 10 µM unless noted 78.8% | [4]; 10 µM unless noted 95.2% | [5]; 10 µM unless noted 97.6% | [6]; 10 µM unless noted 78.6% | [7]; 10 µM unless noted 90.6% | [8]; 10 µM unless noted 82.2% | [9]; 10 µM unless noted 71.6% | [10]; 10 µM unless noted 107% | [11]; 10 µM unless noted 92% | [12]; 10 µM unless noted 68% | [13]; 10 µM unless noted 58.6% | [14]; 10 µM unless noted 62.6% | [15]; 10 µM unless noted 135% | [16]; 10 µM unless noted 89.6% | [17]; 10 µM unless noted 72.9% | [18]; 10 µM unless noted 130% | [20] 40.3%
active: [19]; 10 µM unless noted 7.79%

CC/C(=C(/c1ccc(O)cc1)c1ccc(OCCN(C)C(=O)CCOCCNC(=O)Cc2ccc3c(c2)CN([C@@H]2CCC(=O)NC2=O)C3=O)cc1)c1ccccc1
inactive: [1]; 1 µM 108% | [1]; 10 µM 100% | [3]; 1 µM 57% | [3]; 10 µM 27.8% | [4]; 1 µM 75.9% | [4]; 10 µM 62.1% | [5]; 1 µM 96.2% | [5]; 10 µM 92.6% | [6]; 1 µM 42.7% | [6]; 10 µM 27.4% | [7]; 1 µM 97% | [7]; 10 µM 71.5% | [8]; 1 µM 96.9% | [8]; 10 µM 85.5% | [9]; 1 µM 99.2% | [9]; 10 µM 93.6% | [11]; 1 µM 101% | [11]; 10 µM 74.7% | [12]; 1 µM 102% | [12]; 10 µM 97.8% | [13]; 1 µM 89% | [13]; 10 µM 78% | [14]; 1 µM 92% | [14]; 10 µM 86.8% | [15]; 1 µM 94% | [15]; 10 µM 93.5% | [16]; 1 µM 103% | [16]; 10 µM 101% | [17]; 1 µM 99% | [17]; 10 µM 94.9%
